# A selection: hits, their analogues and other compounds. The true share with any hit is near 4.8%.
# DAX1 inh-1: DAX1 (NR0B1) inhibitors, primary screen, cell-based, HEK293, Gal4-DAX1, luciferase luminescence | Nuclear receptor subfamily 0 group B member 1 (Homo sapiens), P51843 | HEK293 Gal4-DAX1 luciferase reporter | inhibition, % at 6.75 µM | actives 0.99% (n = 340,000) | AID 504766, 2011;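 active = inhibition above the mean over all tested compounds plus 3 SD, cut at about 4.2% in these data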;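 also: inhibition shows as a rise in luminescence from relieved DAX1 repression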
# Target sequence (P51843 207-470 limits assumed): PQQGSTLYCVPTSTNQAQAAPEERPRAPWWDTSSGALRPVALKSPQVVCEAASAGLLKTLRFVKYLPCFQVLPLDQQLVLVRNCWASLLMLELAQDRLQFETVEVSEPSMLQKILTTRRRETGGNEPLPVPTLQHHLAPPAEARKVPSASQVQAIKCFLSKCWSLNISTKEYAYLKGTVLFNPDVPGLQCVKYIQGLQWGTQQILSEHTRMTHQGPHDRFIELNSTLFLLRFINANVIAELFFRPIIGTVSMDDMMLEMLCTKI
# DAX1 inh-2: DAX1 (NR0B1) inhibitors on StAR promoter, primary screen, cell-based, luminescence, SF-1 (NR5A1), full-length DAX-1; actives 1.1% (n = 370,000); HEK293T StAR-luciferase reporter, SF-1/DAX-1 repression relief; inhibition, % at 6.8 µM;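 active = inhibition above the mean over all tested compounds plus 3 SD, cut at about 3.6% in these data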;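 also: higher inhibition means more luminescence from relief of DAX-1 repression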
# hgDAF12 agonist: H. glycines DAF-12 receptor agonists, primary screen, cell-based, luminescence, HEK293, GAL4 fusion, UAS-luciferase; actives 1.8% (n = 370,000); HEK293 GAL4-hgDAF12 UAS-luciferase reporter, agonist luminescence; normalized to butyrate control; activation, % at 6.8 µM; Nuclear hormone receptor DAF-12 (Heterodera glycines), GAL4 fusion;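 active = activation above a cutoff set at the mean of all screened compounds plus 3 SD, cut at about 10% in these data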
# ssDAF12 agonist: S. stercoralis DAF-12 nuclear receptor activators, primary screen, cell-based, luminescence, HEK293, GRIP1 co-expression, lit1-tk-luc; Nuclear hormone receptor DAF-12 (Strongyloides stercoralis); HEK293 ssDAF-12/GRIP1 lit1-tk-luc reporter; % of 3 µM dafachronic acid response; activation, % at 6.8 µM; actives 1% (n = 370,000);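 active = activation above the mean over all tested compounds plus 3 SD, cut at about 0.9% in these data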
# hcDAF-12 act: H. contortus DAF-12 nuclear receptor activators, primary screen, cell-based, luminescence, HEK293, lit1-tk-luc reporter; AID 652067, 2013; actives 1.4% (n = 370,000); HEK293 hcDAF-12 lit1-tk-luc reporter; 0% DMSO, 100% Δ7-dafachronic acid; activation, % at 6.8 µM;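 active = activation above the mean of all tested compounds plus 3 SD, cut at about 5.5% in these data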
# SMARCA2 act: SMARCA2 (BRM) function activators, primary screen, cell-based, luminescence, high throughput; MG213 cells, MMTV-luciferase reporter, dexamethasone, overnight; activation, % at 9.1 µM; actives 1% (n = 370,000); in the data active = activation above about 7.8%
# Numbers stand for hits; . = inactive; / = no result shown.
SMILES,DAX1 inh-1,DAX1 inh-2,hgDAF12 agonist,ssDAF12 agonist,hcDAF-12 act,SMARCA2 act
COc1cc(-c2c(C(=O)c3ccccc3)[nH]c(N)c2C(N)=O)ccc1O,/,/,.,.,.,/
COc1ccccc1Nc1nc(-c2cccc([N+](=O)[O-])c2)cs1,.,.,.,.,.,.
O=[N+]([O-])c1cccc2[nH]c(CNc3nc(N4CCOCC4)nc4c3ncn4-c3ccsc3)nc12,/,/,.,.,.,/
CCc1ccc(NC2=CC(=O)C(=O)c3ccccc32)cc1,.,.,.,.,.,.
O=C(Nc1ccc(F)cc1)C(c1ccccc1)N1CCN(CC(=O)N2CCCC2)CC1 (stereo not drawn),.,.,.,.,.,.
CCC(=O)c1ccc(OCC(=O)OCC(=O)Nc2cccc(S(=O)(=O)N3CCOCC3)c2)cc1,.,.,.,.,.,7.8
O=[N+]([O-])c1ccc2nc(-c3ccc(OC(F)F)cc3)cn2c1,.,.,.,.,.,.
COc1ccc(OC)c(Cc2nnc(CCC(=O)N3CCN(C4CCCC4)CC3)o2)c1,.,3.7,.,.,.,7.8
CN(C)Cc1csc(NC(=O)Nc2ccccc2Oc2ccccc2)n1,/,.,.,.,.,7.9
COc1cccc(NC(=O)CN(C)CC(=O)Nc2ccc(C)cc2Cl)c1,.,.,.,.,.,.
O=C(O)c1ccc2c(c1)S(=O)(=O)N=C1CCCCCN12,5.1,.,.,.,.,.
CNS(=O)(=O)c1cn(CC(=O)NCc2cccc(OC)c2)cc1S(=O)(=O)NC,.,.,.,.,5.8,.
Cc1[nH]c2ccccc2c1C(=O)NS(=O)(=O)Nc1ccc(Cl)cc1,.,.,.,.,.,.
CC(CN1CCOCC1)OC(=O)c1ccc2c(c1)OCCO2 (stereo not drawn),.,.,11,.,.,.
Cc1nnc2c3ccccc3ccn12,.,.,.,.,.,.
O=C(NCc1cccnc1)Nc1ccccc1,.,.,.,1.0,.,.
Cc1ccc(Oc2ccc(Cl)cc2NC(=O)c2ccc(F)cc2F)cc1,6.0,.,.,.,.,.
CSc1ccc(/C=C(\NC(=O)c2ccccc2)C(=O)NCCN2CCOCC2)cc1,5.2,.,.,.,.,.
COc1cc(NC(=S)NCCc2ccccc2)c(OC)cc1NC(=O)C(C)C,.,.,.,1.9,.,.
CC(O)c1nc2cc([N+](=O)[O-])ccc2n1Cc1ccccc1 (stereo not drawn),.,.,.,.,.,.
CC(C)(C)C(=O)NCCN1C(=O)S/C(=C\c2ccc([N+](=O)[O-])cc2)C1=O,.,.,12,.,.,.
CCc1nnc2n1N=C(c1ccc(Cl)cc1)CS2,.,.,.,.,.,.
COc1cccc2c1OCC(C(=O)Nc1nccs1)=C2,.,.,13,.,.,.
CCCSc1nnc(NC(=O)c2ccco2)s1,6.1,.,.,.,.,.
O=C(C1CCC(Cn2c(=S)[nH]c3ccccc3c2=O)CC1)N1CCOCC1 (stereo not drawn),5.7,.,.,.,.,.
SMILES,DAX1 inh-1,DAX1 inh-2,hgDAF12 agonist,ssDAF12 agonist,hcDAF-12 act,SMARCA2 act
COC(=O)[C@]12C[C@H](CC(=O)NCCCN3CCCC3=O)C(=O)N(CCC3=CCCCC3)C1=C[C@H](C(C)C)O[C@@H]2C1CC1,/,.,.,.,.,.
COc1ccc(-c2cnc3c(-c4ccc(F)cc4)cnn3c2N)cc1,.,.,.,.,.,.
Cc1cccc(C(=O)Nc2nnc(SCC(=O)Nc3ccc4c(c3)oc3ccccc34)s2)c1,.,.,.,.,.,.
O=C(Cn1c(=O)n(Cc2ccco2)c(=O)c2ccccc21)Nc1cccc(Cl)c1,.,.,11.2,.,.,.
CCOc1ccc(N(CC(=O)Nc2ccc(C)cc2)S(=O)(=O)c2c(C)noc2C)cc1,.,.,.,.,.,.
CC(C)(C)c1ccc(S(=O)(=O)NNC(=O)c2cc3ccccc3[nH]2)cc1,.,.,.,.,6.5,.
N#Cc1cnc(Nc2nc3ccccc3o2)nc1-c1ccccc1,.,.,.,.,.,.
COC(=O)[C@]12CCCCC=C1N(Cc1ccc3c(c1)OCO3)C(=O)[C@H](CC(=O)NCC1CCCCC1)C2,/,4.1,.,.,.,.
Cc1cc2nc(C(C)(C)C)c(Cc3ccsc3)n2c(C)c1Br,/,4.1,.,.,.,.
CC1(C(=O)Nc2ccc(Cl)c(Cl)c2)CCN1C(=O)CC1CCCC1 (stereo not drawn),/,.,.,.,.,.
COc1ccc(C(=O)NCC(=O)c2ccccc2)cc1,.,.,12.4,.,.,.
CCOC(=O)c1sc(Nc2nc(C)cc(OC)n2)nc1C,4.5,.,.,.,.,.
COc1cc(C(=O)Nc2cccc(-c3cn4cccnc4n3)c2)cc(OC)c1OC,.,.,.,.,.,.
COc1ccc(-c2nc3ncccn3c2Br)cc1,10.0,.,11,.,.,.
Cc1ccnc(NC(=O)c2cc(-c3ccc(Cl)s3)nc3ccccc23)c1,4.7,.,.,.,.,.
CCN1C[C@@H]2[C@@H]3C(=O)N(C)C(=O)[C@@H]3[C@](CC)(C1=O)N2C(=O)c1ccc(F)cc1,4.6,.,.,.,.,.
COc1ccccc1NC(=S)NNC(=O)c1ccncc1,.,.,.,.,.,.
CCc1ccc(NC(=O)c2[nH]c(C)c(C(C)=O)c2C)cc1,.,.,13,.,.,.
O=C1c2ccccc2C(=O)C1c1ccccn1,.,.,.,.,.,.
COc1cccc(C(=O)Nc2cccc(NC(=O)c3cccs3)c2)c1,.,.,.,.,.,.
COc1nc(-c2ccc(C)cc2)ccc1-c1noc(-c2ccco2)n1,.,.,.,.,.,.
Cc1noc(C)c1CSc1nc2ccccc2[nH]1,.,.,.,.,.,.
CCc1cccc(NS(=O)(=O)c2ccc3c(c2)N(C)CCO3)c1,.,.,.,.,.,.
CCOc1ccc(NC(=O)CN(c2ccc(OC)cc2)S(C)(=O)=O)cc1,.,.,.,.,.,.
O=Cc1ccc(-n2cc(C=O)c3ccccc32)cc1,.,.,.,.,.,.

# Compound activity from PubChem BioAssay.
